An excerpt weighted towards active compounds, which were near 5.5% of everything screened.
ELG1 DNA repair = ELG1-dependent DNA repair inhibition; 330,000 tested, 2.3% active; Potency, µM (doses to about 46.1 µM), inactives show at the top dose activity change, negative = inhibition, hits mostly inhibitors; HEK293T ELG1-luciferase reporter, luminescence, 16 h; DNA damage induced by 5-fluorouridine; AID 504467; note: potency is the fitted concentration of half-maximal effect; nearly all actives have a fitted effect of over 55% in size
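Reporter activity after DNA damage by 5-fluorouridine is monitored. Compound-treated cells incubate 16 hr at 37 °C, then ONE-Glo is added for 30 min before luminescence reading.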
Giardia killer = kills Giardia lamblia; Giardia lamblia trophozoite viability; activity change, % at 7.66 µM, hits read low; 340,000 tested, 0.15% active; AID 540267; in the data active = activity change below about -80%; inconclusive = between about -30% and that limit;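 note: parasites exposed to compound for two days anaerobically before the ATP read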
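Each well holds 100 Giardia trophozoites and compound. After two days (48 hrs) at 37 deg C in anaerobic conditions, ATP is quantified by luminescence.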
Sfp inh = Sfp phosphopantetheinyl transferase inhibition. Potency, µM, for the others: largest response in the series, negative = inhibition, usual class: inhibitors. AID 1490. Q9F4F7. Biochemical Sfp PPTase activity, qHTS. 310,000 tested, 3.5% active;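 note: the enzyme is Sfp with the accession as filed and its product quenches rhodamine fluorescence; potency is the fitted concentration of half-maximal effect; 0% = enzyme reaction without inhibitor and -100% = no enzyme wells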
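After 15 min at room temperature with compound, 15 nM Sfp received 5 uM rhodamine-CoA plus 12.5 uM BHQ-2-ybbR (50 mM Hepes pH 7.6, 10 mM MgCl2). Rate came from the fluorescence difference over 30 min, ex 525/em 598 nm.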
FBPA coupling cs = coupling enzyme interference in Giardia aldolase counter-screen; AID 2472; 290,000 tested, 0.67% active; activity change, negative = inhibition, % at 58.2 µM, hits read low; coupling enzyme system counterscreen, AmpLite Red fluorescence; in the data active = activity change below about -30%
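Fluorescence at 525 nm excitation and 598 nm emission measured inhibition of the coupled detection system without aldolase. Compounds (at 57.5 uM final) were preincubated 10 min at room temperature with coupling enzyme reagent before a 20 min substrate/AmpLite Red step.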
Numbers without * were called inactive. Unless noted, calls come from the whole dose curve; as a rule, active = well fitted curve in the direction sought with a large enough effect; inconclusive = small, poorly fitted or top-dose-only effect, or another doubt; inactive = no such curve, though single readings can be large; an effect the other way counts as inactive or inconclusive. Unless noted, % is set by controls: 0 for no effect and ±100 for the full control effect.

`Oc1ccc(/C=N/NC(=S)Nc2cccnc2)c(O)c1O` gave ELG1 DNA repair 14.6µM*, Giardia killer 10.4, Sfp inh 3.55µM* and FBPA coupling cs -63.2*.
CCN(CC(=O)Nc1cc(Cl)ccc1OC)CC(=O)NC1CCS(=O)(=O)C1 (stereo not given) was read as ELG1 DNA repair 2.9%, Giardia killer 29.4, Sfp inh 79.4µM* and FBPA coupling cs -0.5.
`Cn1c(NNC(=O)c2ccc(C(C)(C)C)cc2)cc(=O)n(C)c1=O` gave ELG1 DNA repair 10.1%, Giardia killer 24.1, Sfp inh -17.5% and FBPA coupling cs -34.0*.
Cc1nc(SCC(=O)c2ccccc2)c(C#N)c(-c2ccco2)c1C(=O)NCc1ccco1 was read as ELG1 DNA repair inconclusive, Giardia killer 4.3, Sfp inh 22.4µM* and FBPA coupling cs -22.2.
O=C1NC(=Nc2ccc(Cl)cc2)/C(=C/c2ccco2)S1 was read as ELG1 DNA repair 6.7%, Giardia killer inconclusive, Sfp inh 50.1µM* and FBPA coupling cs -3.9.
`O=C(Nc1ccc(Cl)cc1)N1CCc2ccccc2C1` gave ELG1 DNA repair 2.4%, Giardia killer 6.3, Sfp inh 79.4µM* and FBPA coupling cs 6.9.
For Cn1nnc(NC(=S)NC(=O)c2cccc3ccccc23)n1 the results were ELG1 DNA repair 2.1%, Giardia killer inconclusive and Sfp inh 35.5µM*.
Screening CC(=O)c1cccc(CN2CCCC(C(=O)Nc3cccc(-n4cccn4)c3)C2)c1 (stereo not given) returned ELG1 DNA repair -2.3%, Giardia killer -1.9 and Sfp inh 16.2%.
For COc1cc2c(cc1OC)C(c1ccc(N(C)C)cc1)CC(=O)N2 (stereo not given) the results were ELG1 DNA repair -4.2%, Giardia killer -27.6, Sfp inh -26.6% and FBPA coupling cs -11.6.
For Cc1cccc(C(=O)OC(C)C(=O)N2CCc3ccccc3C2)c1C (stereo not given) the results were ELG1 DNA repair 3.8% and Giardia killer 7.2.
For O=C1CCc2cc(S(=O)(=O)NC3CCCCC3)ccc2N1 the results were ELG1 DNA repair 27.4% and Giardia killer 5.9.
`CCc1cc2c3c(c(=O)oc2cc1OCC(=O)OC)CCCC3` gave ELG1 DNA repair 4.4%, Giardia killer 11.9, Sfp inh -3.5% and FBPA coupling cs -4.1.
`O=C(N/N=C/c1ccc(N2CCOCC2)o1)c1cccc([N+](=O)[O-])c1` gave ELG1 DNA repair -2.0%, Giardia killer 5.3, Sfp inh 1.12µM* and FBPA coupling cs -43.9*.
`CC(=O)O[C@H]1C[C@H]2CC[C@@H]3[C@H]4C[C@@H]([N+]5(C)CCCCC5)[C@@H](OC(C)=O)[C@]4(C)CC[C@@H]3[C@@]2(C)C[C@@H]1[N+]1(C)CCCCC1` gave Sfp inh 14.9% and FBPA coupling cs 2.0.
`CCOC(=O)c1cnc2ccc(OCC)cc2c1NCc1cccnc1` gave ELG1 DNA repair inconclusive, Giardia killer 4.9, Sfp inh -17.9% and FBPA coupling cs -24.8.
For NC(=O)C1(Nc2ccc(C(=O)O)cc2)CCCC1 the results were Giardia killer -22.3.
For Cc1ccc2[nH]c(=O)c(C(c3nnnn3C(C)(C)C)N3CCN(C(=O)c4ccco4)CC3)cc2c1 (stereo not given) the results were ELG1 DNA repair 13.2%, Giardia killer -1.5 and Sfp inh 44.7µM*.
For Cc1c(OCC(=O)NCC(O)c2ccccc2)ccc2c3c(c(=O)oc12)CCCC3 (stereo not given) the results were ELG1 DNA repair inconclusive, Giardia killer 0.9, Sfp inh 6.5% and FBPA coupling cs 3.0.
CCCc1nnc(SCC(=O)Nc2cccc(Cl)c2Cl)o1 was read as ELG1 DNA repair 18.1%, Giardia killer 11.4, Sfp inh 21.3% and FBPA coupling cs -4.6.
Cc1sc2nc(Cc3ccccc3)[nH]c(=O)c2c1-c1ccccc1 was read as ELG1 DNA repair 10.3%, Giardia killer -17.7, Sfp inh 7.3% and FBPA coupling cs 0.8.
For CCOC(=O)C1(CCOc2ccccc2)CCN(Cc2ccncc2)CC1 the results were ELG1 DNA repair -5.3%, Giardia killer -7.6, Sfp inh 44.7µM* and FBPA coupling cs -0.9.
CCN(CC)S(=O)(=O)c1ccc(N2CCOCC2)c(NC(=O)c2ccc3ccccc3c2)c1 was read as ELG1 DNA repair 14.6µM*, Giardia killer -5.0, Sfp inh -1.2% and FBPA coupling cs 1.1.
For COC(=O)[C@@H]1Cc2c([nH]c3ccccc23)C(C)N1C(=O)c1ccccc1 (stereo not given in full) the results were ELG1 DNA repair 11.6µM*, Giardia killer -25.7, Sfp inh -3.6% and FBPA coupling cs -0.5.
CCn1c(SCC(=O)Nc2ccccc2C)nc2nc3c(cc2c1=O)COC(C)(C)C3 was read as ELG1 DNA repair 13µM*, Giardia killer 4.3, Sfp inh 16.9% and FBPA coupling cs -0.6.
For COc1ccc(OC)c(C2C(C#N)=C(N)Oc3c2c(C)nn3-c2cccc(Cl)c2)c1 (stereo not given) the results were ELG1 DNA repair inconclusive, Giardia killer -12.2, Sfp inh -2.1% and FBPA coupling cs 2.1.
For CC(=O)[C@@H]1[C@@H](C(=O)c2ccc(F)cc2)[C@]2(C(=O)Nc3ccccc32)[C@H]2C=Cc3cc(F)ccc3N12 the results were ELG1 DNA repair -16.8%, Giardia killer 2.6, Sfp inh 20µM* and FBPA coupling cs -7.4.

Screening data deposited in PubChem by National Center for Advancing Translational Sciences (NCATS).
